An excerpt weighted towards active compounds, which were near 4% of everything screened.
RecA splice inh: Mtb RecA intein splicing inhibition | inhibition, % (no concentration beside the values) | P9WHJ3 | 290,000 compounds, 0.75% hits | cell-free RecA intein splicing, fluorescence | AID 2221; in the data active = inhibition above about 30%;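 note: 0% = vehicle wells and 100% = reference inhibitor control wells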
UGM FP inh: Mtb UDP-galactopyranose mutase inhibition | purified UGM, fluorescence polarization probe displacement | inhibition, % at 10 µM | 320,000 compounds, 0.06% hits; in the data active = inhibition above about 10%, passing the limit was not always enough
Mtb FBA inh: Mtb fructose-bisphosphate aldolase inhibition; P9WQA3; purified M. tuberculosis FBA, fluorescence read-out; inhibition, % at 1 µM; 360,000 compounds, 2.3% hits; AID 588726; in the data active = inhibition above about 27%;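 note: 0% = vehicle and 100% = reference inhibitor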
Rv3671c protease: inhibits the M. tuberculosis serine protease Rv3671c; P9WHR9; 320,000 compounds, 0.048% hits; AID 2606; inhibition, % at 5.96 µM; in the data active = inhibition above about 38%;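 note: extracellular domain of Rv3671c used as enzyme; 0% = enzyme with DMSO and 100% = no enzyme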
Target sequence (P9WHR9 whole entry, looked up, the tested form may be a part): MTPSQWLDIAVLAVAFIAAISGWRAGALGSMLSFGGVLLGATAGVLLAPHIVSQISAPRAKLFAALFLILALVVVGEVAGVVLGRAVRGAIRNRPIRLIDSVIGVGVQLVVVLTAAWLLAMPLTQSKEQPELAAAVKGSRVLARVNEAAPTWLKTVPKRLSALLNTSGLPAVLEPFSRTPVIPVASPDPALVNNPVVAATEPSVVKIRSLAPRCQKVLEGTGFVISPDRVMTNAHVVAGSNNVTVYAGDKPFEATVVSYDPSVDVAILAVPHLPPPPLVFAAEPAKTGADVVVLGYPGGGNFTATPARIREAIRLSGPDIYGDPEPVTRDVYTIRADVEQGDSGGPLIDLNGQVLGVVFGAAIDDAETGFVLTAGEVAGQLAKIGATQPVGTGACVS
GDH-TPI counter: counter-screen for M. tuberculosis FBA inhibitors: GDH-TPI coupled enzymes | GDH-TPI coupled enzyme counterscreen, NADH absorbance | inhibition, % at 4.8 µM | 360,000 compounds, 1.2% hits | AID 588335; in the data active = inhibition above about 30%;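 note: 0% = DMSO wells and 100% = wells lacking the enzyme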
Mtb bLac sens: beta-lactam sensitization of Mtb H37Rv. M. tuberculosis H37Rv growth with meropenem, percent inhibition. inhibition, % at 25 µM. 330,000 compounds, 0.27% hits. AID 434955;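 note: growth measured after seven days incubation then overnight dye step; 0% = bacteria only wells and 100% = bacteria with antibiotic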
GFP chromo cs: counter-screen: blocks GFP chromophore formation; shares compounds with RecA splice inh; cell-free GFP chromophore formation, fluorescence; EC50, µM; 2,100 compounds, 83% hits
The depositor's hits bear a star; nt = no result given. Unless noted, the rule behind the calls is not given here.

SMILES	RecA splice inh	UGM FP inh	Mtb FBA inh	Rv3671c protease	GDH-TPI counter	Mtb bLac sens	GFP chromo cs
COc1ccc(Br)cc1[C@H]1[C@H]2C=CC[C@@H](C)[C@@H]2C(=O)N1Cc1ccccc1	34*	nt	-2	nt	0	nt	>38
COc1ccc(C(=O)N2CC3(C)C4CCC3(C)C2(C#N)C4)cc1OC (stereo not drawn)	2	2	0	4	5	-5	nt
CCCCCCCN(C(=O)CCl)c1cccc(C)c1	-2	2	3	-2	-10	54	nt
Cc1cccc(S(=O)(=O)NC(=O)C2(C)CCN2C(=O)c2ccc(C3CCCCC3)cc2)c1 (stereo not drawn)	nt	nt	2	nt	11	nt	nt
CC1=NNC(=O)C1C(c1ccccc1)C(C#N)C#N (stereo not drawn)	80*	1	0	1	11	2	16*
CCSc1c([N+](=O)[O-])c(=O)n(-c2ccccc2)c2ccccc12	40*	-1	-8	-9	-6	70	>38
CC1(C)c2ssc(=S)c2-c2ccccc2N1C(=O)CSC1=NCCS1	51*	-3	-3	4	2	-2	4.6*
CC1=NN(c2ccccc2)C(=O)/C1=C/c1cccc(C)c1	92*	0	1	-169	10	-1	2.3*
Nc1ccc(O)cc1	81*	5	nt	2	nt	3	31*
COc1cc(/C=N/NC(=O)c2ccncc2)ccc1OCC(=O)Nc1ccc(C)c(C)c1	-3	2	-3	-21	6	97	nt
Oc1cccc(C=Nc2cccc3ccccc23)c1O	31*	4	0	-38	20	60	15*
COc1ccc2oc(C(=O)OCC(=O)NCc3ccccc3OC)c(C)c2c1	-1	-1	18	-11	4	1	nt
NS(=O)(=O)c1ccc(CCNC(=O)COC(=O)c2nc(Cl)ccc2Cl)cc1	nt	0	2	5	2	1	nt
CCCCNC1C(CC)C(CCC)C(C#N)(C#N)C1(C#N)C#N (stereo not drawn)	76*	4	1	1	0	68	12*
Cc1ccc(NC2=C(NCCO)C(=O)c3ccccc3C2=O)cc1	71*	5	-1	-179	18	18	20*
COc1ccc(C2=NN(c3ccccc3)C(=O)/C2=C\c2ccc(O)c(OC)c2)cc1	93*	0	7	-208	16	-2	2.6*
CC1=NN(c2ccccc2)C(=O)/C1=C/c1cn(C)c2ccccc12	37*	-2	-8	5	-7	-2	>38
COCCn1c(=N)c(C(=O)NCCc2ccc(OC)cc2)cc2c(=O)n3cccc(C)c3nc21	-2	-1	5	-1	8	-6	nt
CC1=NN(c2ccc(S(=O)(=O)O)cc2Cl)C(=O)C1	82*	0	-1	-3	1	7	30*
O=C1C(Cl)=C(N2CCOCC2)C(=O)N1c1ccc(Br)cc1	53*	-1	-1	-2	30	73	2.5*
O=C(c1cncc(Br)c1)N1CCN(S(=O)(=O)c2ccc(Cl)cc2)CC1	0	-2	-3	-4	-11	-13	nt
CCC(c1nnnn1CC1CCCO1)N(CCCO)Cc1cc2cccc(C)c2[nH]c1=O (stereo not drawn)	-1	2	13	-7	4	-5	nt
O=C(Cn1c(=O)[nH]c2ccccc2c1=O)N1CCN(Cc2ccc3c(c2)OCO3)CC1	0	2	5	-3	-2	0	nt
CCOC(=O)c1c(NC(=O)CN2CCN(C(=O)c3ccco3)CC2)sc2c1CCCC2	9	-2	-2	-10	28	85	nt
COCc1[nH]nc2c1C(c1ccc(OC)c(OC)c1)C(C#N)=C(N)O2 (stereo not drawn)	56*	-1	4	1	9	-8	31*
SMILES	RecA splice inh	UGM FP inh	Mtb FBA inh	Rv3671c protease	GDH-TPI counter	Mtb bLac sens	GFP chromo cs
Cc1[nH]nc2c1C(c1ccsc1)C(C#N)=C(N)O2 (stereo not drawn)	83*	-2	-2	4	6	-18	39*
COc1cc(C2/C(=C(/O)c3ccc(OCC(C)C)cc3)C(=O)C(=O)N2CCN(C)C)ccc1O (stereo not drawn)	-1	2	-3	-1	6	0	nt
CC1=C(C)CC2(SC1)C(=O)N(c1ccccc1)N=C2N (stereo not drawn)	76*	1	1	16	7	6	4.1*
Cc1c(NC(=O)COC(=O)C2CC3C=CC2C3)c(=O)n(-c2ccccc2)n1C (stereo not drawn)	-1	1	-2	4	-4	-25	nt
O=C(O)/C=C/C(=O)Nc1ccc(C2(c3ccc(NC(=O)/C=C/C(=O)O)cc3)c3ccccc3-c3ccccc32)cc1	71*	-4	0	17	-7	-2	27*
Cc1ccc(N(NC(=O)C(O)(c2ccccc2)c2ccccc2)C(=O)CCl)cc1	66*	2	-2	-7	-5	98	7.3*
c1cc(-c2cccs2)nc(-c2cccs2)c1	nt	-2	1	0	5	3	nt
O=C(N/N=C/c1ccncc1)c1ccccn1	-1	1	-1	-4	7	8	nt
COC(=O)Cn1c(=NC(=O)c2cc(OC)cc(OC)c2)sc2cc(OC)ccc21	0	0	-2	-27	12	-7	nt
Cc1c(NC(=S)NC(=O)CC(C)C)c(=O)n(-c2ccccc2)n1C	5	-4	-1	7	-2	-9	nt
CC(C)c1ccc(/C=N/NC(=O)c2cccc(S(=O)(=O)N3CCOCC3)c2)cc1	2	-2	4	-8	3	-9	nt
CCOc1ccc2[nH]c(=O)c(CN(CCO)C(=O)c3ccc(OC)c(OC)c3)cc2c1	0	-3	6	1	6	-5	nt
CCCCCc1c2c(cc(O)c1C(=O)O)OC(=O)c1c(cc(OC)cc1C(=O)CCCC)O2	31*	6	-1	2	3	2	12*
Cc1nn2c(-n3ccnc3)c3c(nc2c1-c1ccccc1)CCC3	-1	2	3	-1	5	3	nt
O=c1[nH]c2ccc(Cl)cc2c(-c2ccccc2)c1SC(=S)N1CCCCC1	40*	1	-3	-8	-1	-8	>38
CC1=NN(c2ccccc2)C(=O)/C1=C/c1c(O)[nH]c(=S)[nH]c1=O	20	0	-1	-5	-2	78	nt
CCOc1ccc(Cl)cc1C(c1c(C)[nH][nH]c1=O)c1c(C)[nH][nH]c1=O	97*	0	-2	nt	-4	6	0.92*
CCOC(=O)c1cc(CC)sc1NC(=O)Cc1ccsc1	3	3	-9	-12	1	4	nt
O=C(NCc1ccco1)c1cccn2c(=O)c3sccc3nc12	-85	1	13	4	28	12	nt
COc1cc2nc(C3CCC3)n(N)c(=O)c2cc1OC	1	2	5	-4	8	0	nt
Cc1cc(C)nc(NS(=O)(=O)c2ccc(NS(=O)(=O)c3ccsc3)cc2)n1	1	0	1	-1	2	-2	nt
O=C1C=C(N2CCOCC2)c2ccccc2C1=O	97*	0	-5	-160	17	0	0.56*
S=C1NCCC12C(=S)Nc1ccccc12 (stereo not drawn)	37*	-2	0	2	9	0	>38
CCCNC(=O)c1c(N)n(-c2ccc3c(c2)OCO3)c2nc3ccccc3nc12	1	0	-2	-3	6	-7	nt
